Test results taken from PubChem BioAssay (NCI).
About 83,000 compounds went through this panel and 20% of them were active in at least one assay; those are over-represented in the sample as a whole.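 Cell lines were cultured in 96-well plates, exposed to a single compound concentration, and assessed for percent growth 48 hours later.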 Unmarked numbers belong to inactive results. Calls of active or inactive are those of the source. Rule for the calls: active = growth percent below 10; inactive = the rest.

What follows are molecules tested on HL-60(TB) leukemia (assay: NCI-60 one-dose screen, 48 h (100 = growth as untreated, 0 = no growth, -100 = all killed)). Settings: 10 µM unless noted.

Q: Which growth does the source give for `C=C1C(=O)O[C@H]2[C@H]1CC/C(Cn1cc(-c3cc(C)c(C)cc3C)nn1)=C\CC[C@@]1(C)O[C@@H]21` here?
A: The growth was -9.09% (active).

Q: For `CC(Cl)(CCl)CS(=O)(=O)c1ccc(Cl)cc1` (stereo not given), which growth is on record?
A: The growth was 87.2%.

Q: For `Cc1ccc2c(c1)O/C(=C\c1cccc(OCC(=O)c3ccccc3)c1)C2=O`, which growth is on record?
A: The growth was 12.1%.

Q: With `Cc1cc(C)nc(SC2=C(Nc3ccc(C)c(Cl)c3)C(=O)N(Cc3ccccc3)C2=O)n1` as the molecule, how does the growth read?
A: The growth was 26.1% [30 µM].

Q: Which growth does the source give for `N#C/C(=C\c1ccc(Br)cc1)n1nnc2ccccc21` here?
A: The growth was 2.58% (active).

Q: `CS(=O)(=O)Nc1ccc(C(=O)NC(C(=O)NO)c2ccc(-c3cccc(F)c3)cc2)cc1` (stereo not given) was tested. Which growth did it give?
A: Its growth is 103%.

Q: `COC1CC(N)C2OC(c3ccccc3)OCC2O1` (stereo not given) was tested. Which growth did it give?
A: Its growth is 102%.

Q: Which growth does the source give for `Cc1ccc(/C(CS(=O)(=O)c2ccc(C)cc2)=N\O)cc1` here?
A: The growth was 99%.

Q: For `Cn1ccnc1C(=O)/C=C/c1ccc(C(=O)Nc2ccccc2O)cc1`, which growth is on record?
A: Its growth is 0.702% (active).

Q: With `N#Cc1c(NC(=O)c2cccs2)[n+]([O-])c2ccc(Cl)cc2[n+]1[O-]` as the molecule, how does the growth read?
A: Its growth is 122%.

Q: With `COc1cc(C2CC(c3ccc(Nc4ccnc5cc(Cl)ccc45)cc3)=NN2C=O)cc(OC)c1OC` (stereo not given) as the molecule, how does the growth read?
A: Its growth is 19.7%.

Q: How did the growth turn out when `N#Cc1c(N)sc(=S)c2c1CCCC2` was run?
A: The growth was 97.6%.

Q: `CC/C=C1/C(=O)C=C[C@@H]1C/C=C\CCCC(=O)O` was tested. Which growth did it give?
A: The growth was 52.1%.

Q: With `Fc1ccc(C(c2ccc(F)cc2)C(Cl)Cl)cc1` as the molecule, how does the growth read?
A: The growth was 85.7%.

Q: With `O=C1/C(=C/c2cc(F)cc(F)c2)Cc2cc(F)cc(F)c21` as the molecule, how does the growth read?
A: The growth was 122%.

Q: How did the growth turn out when `O=C(Nc1cccc2cccnc12)c1cc(C(=O)c2ccc(Cl)cc2)n2ccc(-c3ccncc3)cc12` was run?
A: Its growth is 125%.

Q: `COc1cc(/C=C/C(=O)c2cccc(-n3cc(-c4cc(OC)c(OC)c(OC)c4)[nH]c3=O)c2)cc(OC)c1OC` was tested. Which growth did it give?
A: The growth was -18.5% (active).

Q: With `CC(C)=CC(=O)OC(=O)C=C(C)C` as the molecule, how does the growth read?
A: Its growth is 104%.

Q: `CN(C)CCCN1c2ccccc2CCc2ccc(Cl)cc21` was tested. Which growth did it give?
A: The growth was 80.2%.

Q: `O=C1C(N2CCOCC2)=Cc2cccc3cccc1c23` was tested. Which growth did it give?
A: Its growth is -26% (active).

Q: With `CCCN1C(=O)CSC1=Nc1ccc2cc3ccc(N=C4SCC(=O)N4CCC)cc3nc2c1` as the molecule, how does the growth read?
A: Its growth is 8.32% (active).

Q: With `COc1ccc(OC)c(/C=C/C(=O)N/N=C/c2ccc(Cl)cc2)c1` as the molecule, how does the growth read?
A: Its growth is 20.1%.

Q: Which growth does the source give for `NC(CSC(c1ccccc1)(c1ccccc1)c1ccc(Cl)cc1)C(=O)O` (stereo not given) here?
A: The growth was -40.5% (active).

Q: With `COc1ncc(-c2ccc3ncnc(Nc4cccc(Cl)c4)c3c2)cc1NS(=O)(=O)C1CC1` as the molecule, how does the growth read?
A: The growth was 36.7%.

Q: For `COc1cc2c(cc1OCCCN1CCN(CCCn3c4ccccc4c4ccccc43)CC1)N=C[C@@H]1CCCN1C2=O`, which growth is on record?
A: The growth was -44.8% (active).

Q: With `COc1cc(C=C2C(=O)N(C)C(=O)N(C)C2=O)cc(CN2CCCCC2)c1O` as the molecule, how does the growth read?
A: Its growth is 96.3%.

Q: With `Clc1ccc(C(/C=C/c2sc(Cl)nc2Cl)=N/Nc2cc(Cl)cc(Cl)c2)cc1` as the molecule, how does the growth read?
A: Its growth is 99.4%.

Q: Which growth does the source give for `Cc1cc2nc(-c3c(-c4ccc(F)cc4)nc4sccn34)[nH]c2cc1C` here?
A: Its growth is 87.3%.

Q: `C=C(COC(C)=O)[C@H]1CC/C(C)=C/CC/C(C)=C/CC[C@@]2(C)O[C@H]2C1` was tested. Which growth did it give?
A: The growth was 103%.

Q: With `OC(COc1ccccc1Cl)CN1CCN(c2cccc(Cl)c2)CC1` (stereo not given) as the molecule, how does the growth read?
A: The growth was 112%.

Q: Which growth does the source give for `CC1(C)CC(C(=O)OCCCCCCCCCCC[P+](c2ccccc2)(c2ccccc2)c2ccccc2)C(C)(C)N1O` (stereo not given) here?
A: The growth was -70.8% (active).

Q: How did the growth turn out when `O=C1CCc2c(sc3[nH]c(=S)n(Cc4ccccc4)c(=O)c23)C1` was run?
A: The growth was 10.9%.

Q: For `Cc1nccc2c3ccc(OCc4cn(-c5ccccc5)nn4)cc3n(CCCc3ccccc3)c12`, which growth is on record?
A: The growth was 30.1%.

Q: With `O=c1oc2ccc(Cl)cc2cc1-c1cs/c(=N/N=C\c2ccc(Cl)cc2)n1/N=C/c1ccc(Cl)cc1` as the molecule, how does the growth read?
A: The growth was 95.1%.

Q: For `O=C(N/N=C/c1cccc(O)c1O)c1ccccc1`, which growth is on record?
A: Its growth is 19.1%.

Q: With `Nc1ccc(Nc2nccc(-c3ccc4ccccc4c3)n2)cc1` as the molecule, how does the growth read?
A: The growth was 21.2%.

Q: For `O=[N+]([O-])c1cc(S(=O)(=O)OCC2CO2)ccc1Cl` (stereo not given), which growth is on record?
A: The growth was 80.2%.

Q: With `CCCCCCCCC(=O)Nc1ccc(O)cc1` as the molecule, how does the growth read?
A: The growth was 61.5%.

Q: Which growth does the source give for `Cc1ccc(N/N=C(/C(=O)c2ccc(Cl)cc2)c2nc(C)cc(=O)[nH]2)cc1` here?
A: The growth was 109%.

Q: With `OCC12CCCC(CO)(COC1)C2O` (stereo not given) as the molecule, how does the growth read?
A: The growth was 118%.
